VP16 counter: inhibits Gal4-VP16 luciferase reporter, ROR gamma counter-screen; hit rate 3.5% among 310,000; Drosophila S2 Gal4-VP16 UAS-luciferase, luminescence, 20 h; Potency, µM (doses to about 53.6 µM), hits mostly inhibitors; AID 2546;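 also: Gal4-VP16 expression switched on by copper sulfate through the metallothionein promoter; nearly all actives have a fitted effect of over 50% in size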
Tau fluor cs: counter-screen for tau fibril formation inhibitors | hit rate 0.93% among 280,000 | AID 1463 | tau K18 P301L Alexa594 fluorescence, heparin fibrillization | Potency, µM (series often up to 57.7 µM); also: nearly all actives have a fitted effect of over 55% in size
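Human tau K18 P301L (15 uM unlabeled, 0.24 uM Alexa 594-labeled) in 100 mM sodium acetate pH 7 with 20 uM heparin, 6 hr at 37 C. ThT 30 uM added, 1 hr ambient; Alexa 594 FP and total fluorescence read at 555/632 nm.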
Tau FP inhib: blocks human tau fibril formation measured by polarization. Potency, µM (series often up to 57.7 µM), hits mostly inhibitors. hit rate 0.39% among 280,000. K18 P301L tau heparin fibrillization, Alexa594 FP, 6 h. P10636; also: nearly all actives have a fitted effect of over 55% in size
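Quantitative HTS format: compounds meet 15 uM recombinant K18 P301L tau and Alexa 594-tau tracer in 100 mM sodium acetate pH 7; 20 uM heparin triggers fibrillization at 37 C over 6 hr; FP gives the signal.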
RORg inh: ROR gamma (mouse) transcription inhibition; AID 2551; Drosophila S2 Gal4-RORgamma UAS-luciferase reporter, 20 h; Potency, µM (doses to about 53.6 µM), actives largely listed as inhibitors; hit rate 5.4% among 310,000; P51450; also: nearly all actives have a fitted effect of over 60% in size
Target sequence (P51450 whole entry, looked up, the tested form may be a part): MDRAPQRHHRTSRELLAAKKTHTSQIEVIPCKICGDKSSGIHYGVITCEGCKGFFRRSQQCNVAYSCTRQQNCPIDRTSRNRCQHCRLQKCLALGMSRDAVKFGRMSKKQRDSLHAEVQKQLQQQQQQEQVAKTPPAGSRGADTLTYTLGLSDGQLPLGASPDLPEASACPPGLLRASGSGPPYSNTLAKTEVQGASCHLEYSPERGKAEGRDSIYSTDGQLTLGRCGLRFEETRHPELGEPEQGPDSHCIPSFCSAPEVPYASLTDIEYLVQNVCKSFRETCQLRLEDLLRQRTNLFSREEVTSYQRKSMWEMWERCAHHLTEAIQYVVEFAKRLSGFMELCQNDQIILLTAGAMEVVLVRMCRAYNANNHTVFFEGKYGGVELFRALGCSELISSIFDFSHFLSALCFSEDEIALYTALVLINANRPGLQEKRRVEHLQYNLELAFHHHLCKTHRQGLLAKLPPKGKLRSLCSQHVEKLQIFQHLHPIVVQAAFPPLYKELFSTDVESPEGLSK
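Schneider cells (Drosophila), stable Gal4 DBD–ROR gamma + UAS-luc; 1 hr cmpd preincubation; Cu2+ induction 700 uM final; 20 hr ambient; luminescence.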
Tau ThT inhib: blocks human tau fibril formation measured by thioflavin T. recombinant tau K18 P301L (four-repeat tau fragment), heparin-induced fibrillization, ThT fluorescence. Potency, µM (doses to about 57.4 µM), usual class: inhibitors. hit rate 2.1% among 270,000; also: nearly all actives have a fitted effect of over 55% in size
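K18 P301L tau (15 uM + 0.24 uM Alexa 594-tagged), heparin 20 uM, NaOAc pH 7, 6 h 37 C; ThT 30 uM, 1 h RT, ex 450/em 510 nm.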
Of the large screens only hits and unclear results are named; the others gave an inactive call; [ ] = another dose, or the depositor's remark. Rows were chosen to be rich in hits. Some 7.3% of all compounds tested hit in one or more screens of this group. Calls follow the shape of the dose curve; as a rule, active = well fitted curve in the direction sought with a large enough effect; inconclusive = small, poorly fitted or top-dose-only effect, or another doubt; inactive = no such curve, though single readings can be large; an effect the other way counts as inactive or inconclusive.

COc1cccc(C(=O)Oc2c(Br)cc(Br)cc2/C=N/NC(=O)c2cc(C)[nH]n2)c1	VP16 counter 22µM
Cc1ccc(-c2cc(C(=O)N3CCN(c4ccccc4)CC3)c3ccccc3n2)cc1C	none (no result: VP16 counter, RORg inh)
O[C@@](CCN1CCCCC1)(c1ccccc1)C1CCCCC1	none (no result: Tau fluor cs, Tau FP inhib, Tau ThT inhib)
CCOc1cccc2sc(NC(=O)CS(=O)(=O)c3ccc(C)cc3)nc12	Tau FP inhib inconclusive (no result: VP16 counter, RORg inh)
O=C(NCc1ccccc1Cl)c1cnc2sc(N3CCCCC3)nn2c1=O	none (no result: VP16 counter, RORg inh)
CC(C)N1CCc2c(sc(NC(=O)c3ccc(C(=O)c4ccccc4)cc3)c2C(N)=O)C1	none (no result: Tau fluor cs, Tau FP inhib, Tau ThT inhib)
Cc1ccc(NC(=O)Nc2nnc(-c3ccccc3)o2)cc1	none
COc1ccccc1C(=O)Nc1nc(-c2ccc(S(=O)(=O)N3CCOCC3)cc2)cs1	VP16 counter 3.16µM, Tau fluor cs inconclusive
O=C1S/C(=C\c2ccc(N3CCOCC3)o2)C(=O)N1Cc1ccc(F)cc1	VP16 counter 7.1µM, RORg inh inconclusive
CN(CC1CCOCC1)C(=O)CC1C(=O)NCCN1Cc1cccc(F)c1 (configuration not stated)	none (no result: Tau fluor cs, Tau FP inhib, Tau ThT inhib)
COc1ccc(OC)c(C2=Nn3c(nnc3-c3cc(OC)ccc3OC)SC2)c1	none (no result: Tau fluor cs, Tau FP inhib, Tau ThT inhib)
COc1cc(Br)ccc1C1CC(=O)C(C)C(c2ccc(Br)cc2OC)N1 (configuration not stated)	none (no result: Tau fluor cs, Tau FP inhib, Tau ThT inhib)
COC(=O)N[C@@H](c1cccc(F)c1)[C@@H](C)[N+](=O)[O-]	none
O=C1[C@H]2[C@H]3[C@H](O)[C@H](O)C/C(=N/OCc4ccccc4)[C@@H]3CC[C@@H]2C(=O)N1Cc1ccccc1	none
Cc1ccc2oc(-c3ccccc3)c(O)c(=O)c2c1	VP16 counter 14µM, RORg inh 6.3µM, Tau ThT inhib inconclusive
N#Cc1c(Cl)nsc1NN	Tau fluor cs 2.5µM[quencher], Tau FP inhib inconclusive, RORg inh inconclusive, Tau ThT inhib 7.9µM
OCCNCc1ccc(OCc2ccc(Cl)cc2Cl)cc1	RORg inh 13µM
C/C(=N\NC(=O)c1ccccc1Cl)c1ccccn1	VP16 counter 2.8µM, RORg inh 1.3µM (no result: Tau fluor cs, Tau FP inhib, Tau ThT inhib)
CCOc1ccc(/C=C2/SC(=S)N(C(C(=O)O)c3ccccc3)C2=O)cc1OCC (configuration not stated)	Tau FP inhib inconclusive, Tau ThT inhib 15.8µM
Oc1c(C(Nc2nc3ccccc3s2)c2ccco2)ccc2cccnc12 (configuration not stated)	VP16 counter 5.6µM, Tau FP inhib inconclusive, RORg inh 2.5µM
COc1ccc(C(=O)N/N=C(\C)c2ccccn2)cc1OC	VP16 counter 0.56µM, RORg inh 0.35µM (no result: Tau fluor cs, Tau FP inhib, Tau ThT inhib)
C=CCn1c(CCc2cc(C(C)(C)C)c(O)c(C(C)(C)C)c2)n[nH]c1=S	VP16 counter 7.9µM, RORg inh 2.5µM
CC1=NN(C(=O)Cc2ccc([N+](=O)[O-])cc2)C(O)(c2cccnc2)C1 (configuration not stated)	RORg inh 14.1µM
Cc1ccn2c(NC(=O)c3ccccc3)c(-c3cccs3)nc2c1	none
CCOc1ccc(S(=O)(=O)NCc2cccs2)cc1	none
C=CCn1c(-c2ccoc2)n[nH]c1=S	VP16 counter 18µM, RORg inh 11µM
CNc1ccccc1C(C)(C)c1cc(-c2cccc(Br)c2)no1	VP16 counter 15.8µM, Tau fluor cs inconclusive, Tau FP inhib inconclusive, RORg inh inconclusive, Tau ThT inhib inconclusive
C/C(=N\OCc1ccc(C#N)cc1)c1ccccc1	none
N#C/C(=N\Nc1ccc(Cl)cc1)C(=O)c1ccsc1	VP16 counter inconclusive, Tau fluor cs inconclusive, RORg inh inconclusive, Tau ThT inhib 5.01µM
CN(C(=O)Cn1nc(Cc2cccnc2)c2ccccc2c1=O)c1cccc(C(F)(F)F)c1	none (no result: VP16 counter, RORg inh)
Cc1cccc2cc(C#N)c(NCc3ccccc3)nc12	VP16 counter 7.1µM, RORg inh 5.6µM
CCC1CCCCN1C(=O)C(=O)c1cn(CC(=O)N(CC)CC)c2ccccc12 (configuration not stated)	none (no result: Tau fluor cs, Tau FP inhib, Tau ThT inhib)
NCCS	Tau fluor cs inconclusive, Tau FP inhib inconclusive, Tau ThT inhib 16µM
O=C(NC(=S)N1CCN(c2ccc(C(F)(F)F)cc2[N+](=O)[O-])CC1)c1cccs1	VP16 counter inconclusive, Tau fluor cs inconclusive, RORg inh 0.11µM, Tau ThT inhib inconclusive
CCOC(=O)N1CCN(S(=O)(=O)c2ccc(C(=O)Nc3nnc(CSC)o3)cc2)CC1	VP16 counter inconclusive, RORg inh 12.6µM
CC(=O)Nc1sc(N/N=C/c2ccc(N(C)C)cc2)nc1-c1ccc(C)cc1	Tau fluor cs 32µM[quencher], Tau ThT inhib 16µM

Screening results from PubChem BioAssay.
